This assay has as its target Fibroblast growth factor 10 (Homo sapiens) (UniProt O15520). Put plainly: compounds binding fibroblast growth factor 10 – biochemical, small-molecule microarray, 635 nm fluorescence, primary screen (AID 1102). The following applies: FGF10 binding, fluorescence 635 nm, higher = more signal.
Fibroblast growth factor 10 (Homo sapiens), sequence (O15520 whole entry, looked up): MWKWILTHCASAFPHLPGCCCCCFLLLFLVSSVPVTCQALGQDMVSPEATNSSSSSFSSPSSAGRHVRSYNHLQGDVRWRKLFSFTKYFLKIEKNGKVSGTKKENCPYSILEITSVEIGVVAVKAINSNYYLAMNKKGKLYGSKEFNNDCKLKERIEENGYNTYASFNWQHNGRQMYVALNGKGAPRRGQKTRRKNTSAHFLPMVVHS
As for `CCOC(=O)C[C@H]1[C@H](OC(=O)c2cc3ccccc3oc2=O)[C@@H](NC(=O)c2ccc3ccccc3n2)c2cc(OCCCO)ccc2N1C(=O)c1ccc2ccccc2n1`, the composite z-score came to 1.13. Regarding `CN1C(=O)C2C=CC(C(O)C3CCCCC3)N(N(c3ccccc3)c3ccccc3)C2C1=O` (stereo unspecified), the composite z-score was found to be 0.189. Regarding `COc1ccccc1CN1C(=O)c2ccccc2[C@@H](C(=O)NCC(C)C)[C@@H]1c1ccc(CO)cc1`, the composite z-score worked out at 0.773. The result for `COC(=O)[C@@]1(Cc2ccccc2)[C@H]2c3cc(C(=O)N(C)C)n(Cc4ccc(O)c(OC)c4)c3C[C@H]2CN1C(=O)c1ccccc1` reads -0.27; that for `CCOC(=O)C[C@H]1[C@H](OC(=O)c2ccccc2-c2ccccc2)[C@@H](NC(=O)c2ccccc2)c2cc(OCCCO)ccc2N1C(=O)Cc1ccc(OC)cc1`, 0.0268. The same measure for `CCC[C@@H]1C[C@@]1(CCC)[C@@H](NC(=O)c1ccco1)c1ccc(Cl)cc1`: 0.14; for `CN(C)CCCN1C(=O)[C@@]2(Cc3ccccc31)c1ccccc1C(=O)N(Cc1ccccc1)[C@H]2c1ccc(CO)cc1`: -0.622; for `O=C(NCc1ccccc1)[C@]1(Cc2ccccc2)N=C(c2ccc(OCCCO)cc2)O[C@@H]1c1ccccc1`: 0.154. The result for `O=C1c2ccccc2[C@](Cc2ccccc2I)(C(=O)NC2CC2)[C@H](c2ccc(CO)cc2)N1Cc1ccccc1Cl` reads 0.652; that for `C=C(C(=O)CC[C@H](OC(=O)c1cccnc1)c1ccc(OCCO)cc1)C(C)C`, 1.34; that for `COCCOC(=O)N1C(=O)[C@@]2(c3cc(C#CCCO)ccc31)[C@H](C(=O)N1CCc3cc(OC)c(OC)cc3C1)[C@H]1C(=O)O[C@H](c3ccccc3)[C@H](c3ccccc3)N1[C@@H]2c1ccc(OCCO)cc1`, 1.37.

In the case of `C[N+](C)(C)CCCC[C@@H]1NC(=O)[C@H]2C[C@@H](C(=O)NCCCCCCN)[C@@H](c3cccc(OCCO)c3)N2C1=O`, the composite z-score is 1.17. In turn, `COC(=O)C(CC#Cc1ccc2c(c1)[C@]1(C(=O)N2)[C@H](c2ccc(O)cc2)N2[C@H](c3ccccc3)[C@H](c3ccccc3)OC(=O)[C@H]2[C@@H]1C(N)=O)C(=O)OC` showed a composite z-score of -1.48. `CN(C)C(=O)[C@@]1(CCC(=O)OC(C)(C)C)N=C(c2ccc(OCCCO)cc2)O[C@H]1c1ccccc1N=[N+]=[N-]` gave a composite z-score of 1.46. The result for `CCOC(=O)C[C@H]1[C@H](OC(=O)Cc2ccc3c(c2)OCO3)[C@@H](NC(=O)c2ccccc2)c2cc(OCCCO)ccc2N1C(=O)c1ccc2ccccc2n1` reads 0.274; that for `O=[N+]([O-])c1ccc(C[n+]2ccc(-c3ccc(CO)cc3)cc2)o1`, 0.527; that for `NC(=O)[C@H]1[C@@H]2C(=O)O[C@@H](c3ccccc3)[C@@H](c3ccccc3)N2[C@@H](c2ccc(O)cc2)[C@]12C(=O)Nc1ccc(C#CC3(O)CCCCCC3)cc12`, 1.36. The result for `CN(C)C(=O)[C@@]1(Cc2ccccc2N=[N+]=[N-])N=C(c2ccc(OCCCO)cc2)O[C@H]1c1ccccc1N=[N+]=[N-]` reads 0.817; that for `NC(=O)NCC#Cc1ccc2c(c1)[C@]1(C(=O)N2)[C@H](c2ccc(O)cc2)N2[C@H](c3ccccc3)[C@H](c3ccccc3)OC(=O)[C@H]2[C@@H]1C(N)=O`, -0.0652; that for `NC(=O)NCC#Cc1ccc2c(c1)[C@]1(C(=O)N2)[C@H](c2ccc(OCCO)cc2)N2[C@H](c3ccccc3)[C@H](c3ccccc3)OC(=O)[C@H]2[C@@H]1C(=O)N1CCN(c2ncccn2)CC1`, 0.621. The same measure for `O=C1N(Cc2ccccc2)c2ccccc2[C@H]2OC(c3ccc(OCCCO)cc3)=N[C@@]12CCS(=O)(=O)c1ccccc1`: 1.06. `COCC(=C=CC[C@@H](O)c1ccccc1OCCO)C[C@@H](O)c1ccccn1` registered a composite z-score of 0.457.

In turn, `COc1ccc(C#Cc2ccc3c(c2)[C@]2(C(=O)N3)[C@H](c3ccc(OCCO)cc3)N3[C@H](c4ccccc4)[C@H](c4ccccc4)OC(=O)[C@H]3[C@@H]2C(=O)N2CCN(c3ncccn3)CC2)cc1` gave a composite z-score of 0.214. The compound `COc1ccc(C(=O)Nc2ccc3c(c2)[C@]2(O[C@@H](CCO)[C@H]([Si](C)(C)c4ccc(OC)cc4)[C@H]2C)C(=O)N3Cc2ccccc2)cc1` displayed a composite z-score of 0.572. The compound `CC(C)C[C@@H]1NC(=O)[C@@]23C(=O)N[C@@H](Cc4ccccc4)C2[C@H](C)[C@@]2(C)O[C@H]2C3/C=C/C/C=C\CNC(=O)[C@@H]2CCCN2C1=O` (stereo partly specified) had a composite z-score of 0.0165. In turn, `Cc1cc(C)c(C(O)C2C=CC3C(=O)N(c4ccccc4)C(=O)C3N2Nc2ccc([N+](=O)[O-])cc2)c(C)c1` (stereo unspecified) gave a composite z-score of 0.693. The result for `CC[C@@H]1[C@@H]2C3C(=O)N(CC)C(=O)C3CC(=O)[C@@H]2[C@H](c2ccc(C)cc2)N1S(=O)(=O)c1ccc(C)cc1` (stereo partly specified) reads 0.859. With `C=CCNC(=O)[C@@H]1[C@H]2C(=O)O[C@H](c3ccccc3)[C@H](c3ccccc3)N2[C@H](c2ccc(O)cc2)[C@@]12C(=O)Nc1ccc(C#CCCO)cc12`, the composite z-score is -0.861. `O=C1NC(=O)C2C1C=CC(C(O)c1ccc(-c3ccccc3)s1)N2Nc1ccccn1` (stereo unspecified) came in with a composite z-score of 0.475.

On to `OCCCC1=CC(c2cccs2)N(Cc2cccc(OC(F)(F)F)c2)CC1` (stereo unspecified), for which the composite z-score is -0.566. `O=C1OCC=C[C@H]2OC34C=CCN(CCN5CCOCC5)C(=O)[C@H]3N(CCCCCO)C(=O)[C@@H]4[C@@H]12` (stereo partly specified) yielded a composite z-score of -0.736. As for `CCCN1C(=O)[C@@]2(Cc3ccccc3)N=C(c3ccc(OCCCO)cc3)O[C@H]2c2ccccc21`, the composite z-score is 0.926. The result for `C[N+](C)(C)CCCC[C@@H]1NC(=O)[C@@H]2C[C@H](C(=O)O)[C@H](c3cccc(OCCO)c3)N2C1=O` reads 0.11; that for `C/C=C/[C@@H](CCn1cc([C@H](O)c2ccccc2)nn1)[Si](C)(C)c1ccc(OC)cc1`, -0.71.

The compound `CCN(CC)c1ccc(N2CC=CC34O[C@@H]5/C=C\CCCOC(=O)C5[C@H]3C(=O)N(CCCCCCO)[C@@H]4C2=O)cc1` (stereo partly specified) registered a composite z-score of -0.983. The compound `COC(=O)[C@@]1(Cc2ccc(OC)cc2)[C@H]2c3cc(C(=O)N4CCCC4)n(CCF)c3C[C@H]2CN1C(=O)c1ccccc1` registered a composite z-score of 1.35.

(Values after PubChem BioAssay.)
